Drawing on PubChem BioAssay AID624296 (National Center for Advancing Translational Sciences (NCATS), 2012), this text covers Potency for 65 compounds.

SMILES strings stand for the structures. Out of some 350,000 compounds screened, about 9,900 (2.8%) were called active. A call without a number means that no potency is given here. Another 15% or so got no clear call; they are omitted. The call rests on the fitted dose curve; in most records, active means well fitted activation curve with a large enough effect; inconclusive means small, poorly fitted or top-dose-only effect; inactive means no such curve, though single readings can be large or run the other way. The sample as a whole holds a higher share of actives than the screen did.
Potency means the concentration at half of the fitted maximal effect.

This assay in a line: A quantitative high throughput screen for small molecules that induce DNA re-replication in MCF 10a normal breast cells. Further: nearly all actives have a fitted effect of over 50% in size. The conditions noted are these: MCF 10A DNA re-replication, Hoechst nuclear intensity, 48 h; series mostly up to 46.1 µM.
Take `C/C(=C\C(=O)c1cccnc1)Nc1ccc(C)c(C)c1`: the Potency entry was “inactive”.
For `CCOC(=O)c1cc2c(=O)n3ccccc3nc2n(CC(C)C)c1=NC(=O)c1c(-c2c(F)cccc2Cl)noc1C` the value was 3.26 µM (active).
With `Cc1occc1C(=O)Nc1cccc(S(=O)(=O)N2CCOCC2)c1`, the Potency result is “inactive”.
The entry for `COCCOC(=O)c1[nH]c2c(c1C)C(=O)CC(c1ccc(OC)cc1)C2` (stereo not given) is “inactive”.
For `COc1ccc(CNC(=O)Cc2ccc(-c3ccccc3)cc2)cc1OC` the value was 11.6 µM (active); for `CCOc1ccccc1Nc1nnc(SCC(=O)NCC2CCCO2)s1` (stereo not given), “inactive”; for `CC(OC(=O)c1c(F)cccc1F)C(=O)NCCC1=CCCCC1` (stereo not given), “inactive”.
Regarding `CCOc1cc(N2CCOCC2)c(OCC)cc1NC(=O)COc1cccc(Cl)c1`, the Potency entry is “inactive”.
For `CC(C)(C)OC(=O)C1=C(CO)CS[C@@H]2[C@H](NC(=O)Cc3ccccc3)C(=O)N12` the value was “inactive”.
`Cc1ccc(C(=O)NCCNC(=O)c2ccccc2)cc1`: the Potency entry was “inactive”.
Consider `CCCCNc1nc2c(c(=O)n(C)c(=O)n2C)n1Cc1cccc(OC)c1`, for which the Potency entry was “inactive”.
Regarding `Cn1c(=O)[nH]c(=O)c2c1nc(Br)n2CCCCSc1nc2ccccc2o1`, the Potency is 7.31 µM (active).
For `O=C1NC(c2ccccc2)Cc2ccncc21` (stereo not given) the value was “inactive”.
The entry for `O=C1COc2c1ccc(O)c2O` is “inactive”; for `COC1=CC(=O)OC(C)(c2ccccc2)C1` (stereo not given) it is “inactive”.
For `Cc1cc(C)nc(N/N=C/c2ccc([N+](=O)[O-])o2)n1`, the Potency entry was “inactive”.
Turning to `S=c1[nH]c(-c2cccs2)cn1-c1ccccc1`, the Potency entry was “inactive”.
For `O=C(COC(=O)c1ccc(F)cc1)Nc1ccc2c(c1)OCO2` the value was “inactive”; for `Cc1cccc(-c2oc3ccc(-c4ccc5c(c4)OCO5)cc3c2C#Cc2cncn2C)c1`, “inactive”; for `COc1ccc(CN(C)C(=O)c2cc(-c3ccc(C)cc3C)nc3ccccc23)c(OC)c1OC`, 23.1 µM (active).
As for `Cc1csc(=O)n1CCC(=O)OCC(=O)NNC(=O)c1ccc(Br)cc1`, the Potency result was “inactive”.
For `CCOC(=O)c1c(-c2ccccc2)oc2ccc(OCC(=O)NN)cc12` the value was “inactive”.
With `COc1ccc(C(CNC(=O)c2cccc(S(=O)(=O)Nc3ccc(Br)cc3)c2)N(C)C)cc1` (stereo not given), the Potency result is “inactive”.
As for `Cc1ccc(OCc2nc(C#N)c(N3CCCC3)o2)cc1`, the Potency entry is “inactive”.
For `O=C(Nc1ccc(N2CCOCC2)cc1)c1cccc(S(=O)(=O)N2CCOCC2)c1` the value was “inactive”.
On to `CN(C)CCCn1c(N)c(C#N)c2nc(C#N)c(C#N)nc21`, for which the Potency is 7.31 µM (active).
With `Cc1cc(NC(=O)CSc2ncc(C(F)(F)F)cc2Cl)no1`, the Potency result is “inactive”.
For `CCOc1ncccc1C(=O)Nc1ccc2c(c1)OCCO2` the value was “inactive”; for `Cc1ccc(-c2nn(-c3ccccc3)cc2/C=C/C(=O)Nc2cccc(S(N)(=O)=O)c2)cc1`, 13 µM (active); for `COc1cc(/C=C/CNC[C@H]2O[C@@H](n3cnc(C(N)=O)n3)[C@H](O)[C@@H]2O)ccc1O`, “inactive”.
For `Cc1ccc(-c2cc(C(=O)Nc3nn[nH]n3)c3ccccc3n2)c(C)c1`, the Potency result was “inactive”.
The figure for `O=C1c2cccc3c([N+](=O)[O-])ccc(c23)C(=O)N1CC1CCCO1` (stereo not given) is 18.4 µM (active); for `O=C(Nc1cccc(Br)c1)c1ccc2snnc2c1` it is “inactive”; for `O=[N+]([O-])c1ccc(O)c(/C=N/Nc2ccccc2[N+](=O)[O-])c1` it is “inactive”.
The entry for `CC1Sc2ccc(C(=O)NCc3ccccc3Cl)cc2NC1=O` (stereo not given) is “inactive”; for `O=C(Nc1ccccc1)/C(=C/c1ccc([N+](=O)[O-])cc1)NC(=O)c1ccccc1` it is “inactive”; for `Cc1ccc(S(=O)(=O)NC2CCCCCC2)cc1` it is “inactive”.
`O=C(c1ccc(S(=O)(=O)NCc2ccco2)cc1)N1CCN(c2ccccc2)CC1`: the Potency entry was “inactive”.
`O=C(OCC(=O)N1CCCCCC1)c1cnc(Cl)c(Cl)c1`: the Potency result was “inactive”.
On to `CC(C)(C)OC(=O)CNC(=O)c1[nH]cnc1C(=O)N[C@@H](CCCCN)C(=O)OC(C)(C)C`, for which the Potency entry is “inactive”.
The entry for `CCCCN(C(=O)C(CCSC)N1C(=O)c2ccccc2C1=O)c1c(N)n(CCC)c(=O)[nH]c1=O` (stereo not given) is “inactive”; for `COc1cc(NC(=O)c2cncc(-c3ccc(C#N)cc3)c2)cc(C(=O)Nc2cccc(C(F)(F)F)c2)c1` it is 13 µM (active); for `CCN(CC)C(=O)c1sc2nc(-c3ccccc3)ccc2c1N` it is 23.1 µM (active).
The entry for `Cc1ccc2nc(N3CCN(C(=O)c4ccco4)CC3)sc2c1` is “inactive”.
The entry for `Cc1ccc(S(=O)(=O)Cc2cc(-c3ccc(Cl)cc3)no2)cc1` is “inactive”.
`CCOc1ccc(NC(=O)CN(C)C(=O)CCSc2ccc(F)cc2)cc1OCC`: the Potency entry is “inactive”.
The figure for `COc1ccc(-c2n[nH]c(C)c2-c2ccc(OC)c(OC)c2)c(O)c1` is 16.4 µM (active).
With `CCOC(=O)C1(Cc2cccc(OC)c2)CCN(C(C)CC(C)(C)O)CC1` (stereo not given), the Potency entry is “inactive”.
The figure for `Cc1oc2c(c1C(=O)N1CCOCC1)C(=O)c1ccccc1C2=O` is 16.4 µM (active).
For `CC(=O)Nc1ccc(NC(=O)CCCNC(=O)c2ccc(Cl)cc2)cc1`, the Potency entry is “inactive”.
Consider `COc1cccc(CNC(=O)CN2C(=O)NC(Cc3ccccc3)(c3ccccc3)C2=O)c1` (stereo not given), for which the Potency result is “inactive”.
As to `CCc1ccc(CNC(=O)C2CCN(c3nnc(C)c4c(C)n(-c5ccc(C)cc5)nc34)CC2)cc1`, the Potency is 7.31 µM (active).
For `CN(CC(=O)NCC(c1ccccc1)N1CCCC1)S(=O)(=O)c1ccc(Cl)cc1` (stereo not given) the value was “inactive”.
The entry for `CCCCNC1(C#N)CCN(Cc2ccccc2)CC1` is “inactive”.
For `CCOC(=O)/C=c1\s/c(=C\c2ccccc2OC)c(=O)n1CC(=O)N1CCOCC1` the value was “inactive”.
`COC(=O)C1=C(C)NC(=S)NC1c1ccc(OCC(=O)N2CC(C)OC(C)C2)c(OC)c1` (stereo not given): the Potency result was “inactive”.
Take `NC(=O)c1ccccc1N(Cc1ccccc1)S(=O)(=O)c1ccccc1`: the Potency result was “inactive”.
The figure for `O=c1oc2ccccc2cc1-c1cn(-c2ccccc2)c(=S)[nH]1` is 5.8 µM (active); for `COc1ccc(CNC(=O)[C@H](Cc2c[nH]c3ccccc23)NC(C)=O)cc1OC` it is “inactive”; for `COc1ccc(S(=O)(=O)N2CCN(c3cnccn3)CC2)cc1` it is “inactive”.
The figure for `CCc1nc(C)cn1S(=O)(=O)c1cc([N+](=O)[O-])ccc1Cl` is 6.51 µM (active); for `c1ccc2c(c1)OC1OC2Oc2ccccc21` it is “inactive”.
The entry for `C#CCOCCOCCOCCNc1nc(N2CCN(C(=O)Cn3cc(CCCCN)nn3)CC2)nc(N2CCN(C(=O)[C@H](CCCCN)n3cc(CCC(=O)O)nn3)CC2)n1` is “inactive”; for `COc1ccccc1CNC(=O)c1ccc(Cl)c(S(=O)(=O)N2CCCC2)c1` it is “inactive”.
For `CC(=O)c1c(N2CCOCC2)nc(=S)n(Cc2ccccc2)c1C`, the Potency entry is “inactive”.
